# Laboratory results from ChEMBL document CHEMBL3988442, “University of Dundee, Small-Polar-MMV Screening Library” (2021).
# The whole screen tested about 69,000 compounds, of which about 1,000 (1.4%) showed an effect of 50% or more. The full list was thinned out, with strong results kept by preference.
# Tested on: Leishmania donovani
# Test: Leishmania intramacrophage assay
# Type: functional, organism-based
# Design: scale not given: in the data most compounds retested in dose-response had high values
smiles,measurement,setting,value
CC(C)c1cc(=O)[nH]c(-c2ccccc2CN2CCCCCC2)n1,Percent Effect,"30.3 µM, […]",1.494%
CCCc1nc2c(c(C)c(C)n2Cc2ccncc2)c(N)c1CC,Percent Effect,"30.3 µM, […]",13.89%
CCCc1nc2c(c(C)c(C)n2Cc2cccnc2)c(N)c1CC,Percent Effect,"30.3 µM, […]",64.41%
CCc1nc2c(c(C)c(C)n2Cc2cccnc2)c(N)c1C,Percent Effect,"30.3 µM, […]",13.69%
CCCc1nc2c(c(C)c(C)n2Cc2ccccn2)c(N)c1CC,Percent Effect,"30.3 µM, […]",98.46%
Cc1c(C)n(Cc2ccccn2)c2nc3c(c(N)c12)CCCC3,Percent Effect,"30 µM, 30.03 µM",-5.276%
Cc1c(C)n(Cc2ccncc2)c2nc3c(c(N)c12)CCCC3,Percent Effect,"30.3 µM, […]",9.739%
O=C(Cc1ccon1)N1CCN(c2ccc(F)cc2Cl)CC1,Percent Effect,"30.3 µM, […]",4.988%
CNC(=O)c1cnn2c(C3CCCN3C)ccnc12 (stereo unspecified),Percent Effect,"30.3 µM, […]",-0.3512%
CCN1CCC2(CCN(c3ncccn3)CC2)C1=O.O=C(O)C(F)(F)F,Percent Effect,"30.3 µM, […]",-8.891%
Cc1cc(C(=O)NCC(C)C)nn1C,Percent Effect,"30.3 µM, […]",3.079%
Cc1ccc(F)c(OC2CCCN(c3cnn(C)c3)C2=O)c1 (stereo unspecified),Percent Effect,"30.3 µM, […]",1.572%
CN(Cc1nccn1C)S(=O)(=O)Cc1cccc(C#N)c1,Percent Effect,"30.3 µM, […]",3.121%
Cc1c[nH]c(C2CCCN(Cc3ccccc3C(=O)O)C2)n1.O=CO (stereo unspecified),Percent Effect,"30.3 µM, […]",-7.994%
CC(=O)N1CCCN(C(=O)NCCNc2cnccn2)CC1,Percent Effect,30 µM,10.17%
CN(C)c1nccc(N2CCO[C@H]3CN(Cc4nccn4C)C[C@H]32)n1.O=C(O)C(F)(F)F,Percent Effect,"30.3 µM, […]",22.89%
Cc1cccc(CN2C[C@@H]3OCCN(c4ccnc(N(C)C)n4)[C@@H]3C2)c1.O=C(O)C(F)(F)F,Percent Effect,"30.3 µM, […]",-2.723%
CCc1ccc(CN2C[C@@H]3OCCN(c4ccnc(N(C)C)n4)[C@@H]3C2)o1.O=C(O)C(F)(F)F,Percent Effect,"30 µM, 30.03 µM",55.16%
CCc1cc(CNC(=O)C2CCCN(C(=O)NCC(C)C)C2)[nH]n1 (stereo unspecified),Percent Effect,"30.3 µM, […]",-11.81%
CCn1nc2c(cc1=O)CN(Cc1coc(-c3ccccc3)n1)CC2,Percent Effect,"30.3 µM, […]",51.53%
Cc1ccc(-c2nc(CN3CCc4nn(C)c(=O)cc4C3)co2)cc1,Percent Effect,"30 µM, 30.03 µM",21.01%
Cn1nc2c(cc1=O)CN(Cc1coc(-c3ccccc3)n1)CC2,Percent Effect,"30.3 µM, […]",18.82%
Nc1cc2c(nn1)CCN(C(=O)CC1CCCCC1)C2,Percent Effect,30 µM,25.14%
CCOC(=O)C1(Cc2ccccc2)CCCN(Cc2nccn2CC)C1 (stereo unspecified),Percent Effect,"30.3 µM, […]",51.2%
CCOC(=O)C1(CCOC)CCCN(Cc2nccn2CC)C1 (stereo unspecified),Percent Effect,"30.3 µM, […]",-5.772%
CCOC(=O)C1(Cc2cccc(OC)c2)CCCN(Cc2ncc[nH]2)C1 (stereo unspecified),Percent Effect,"30.3 µM, […]",-0.9604%
CN(C)C(=O)CNC(=O)c1ccc(Cl)cc1F,Percent Effect,"30 µM, 30.03 µM",-10.55%
Br.O=C(CN(C1=NCCCC1)c1ccccc1)c1ccccc1,Percent Effect,"30 µM, 30.03 µM",-5.499%
Br.Cc1ccc(N(CC(=O)c2ccc(Br)cc2)C2=NCCCCC2)cc1,Percent Effect,"30 µM, 30.03 µM",57.51%
COc1ccc(CN(Cc2c[nH]cn2)CC2CCCO2)c(OC)c1.O=C(O)CC(O)(CC(=O)O)C(=O)O (stereo unspecified),Percent Effect,"30.3 µM, […]",20.29%
Cc1noc(C)c1CN1CCc2ncnc(-c3cccnc3)c2CC1.O=C(O)C(F)(F)F.O=C(O)C(F)(F)F,Percent Effect,"30.3 µM, […]",26.97%
Cc1cc2c(N3CCC(N(C)Cc4cnn(C)c4)CC3)ncnc2s1,Percent Effect,"30.3 µM, […]",31.66%
Cc1cc2c(N3CCC(N(C)CCc4cnn(C)c4)CC3)ncnc2s1,Percent Effect,"30.3 µM, […]",2.228%
Cc1sc2ncnc(N3CCC(N(C)Cc4cnn(C)c4)CC3)c2c1C,Percent Effect,"30.3 µM, […]",50.06%
Cc1oc(C)c(C(=O)Nc2ccccn2)c1C,Percent Effect,"30.3 µM, […]",0.1995%
Cc1cc(N2CCc3c(ncn3C)C2)n2nc(C(F)(F)F)nc2n1,Percent Effect,"30.3 µM, […]",17.99%
CC1(c2ccccc2)CCCN(Cc2cncn2C2CCCC2)C1 (stereo unspecified),Percent Effect,"30.3 µM, […]",95.34%
COCCn1cncc1CN1CCCC(C)(c2ccccc2)C1 (stereo unspecified),Percent Effect,"30.3 µM, […]",-2.364%
CC1(c2ccccc2)CCCN(Cc2cncn2C2CC2)C1 (stereo unspecified),Percent Effect,"30.3 µM, […]",33.62%
Cc1ccc(C2(CN(C)Cc3sccc3C)CCNCC2)nc1,Percent Effect,"30.3 µM, […]",56.47%
Cc1ccc(C2(CN(C)Cc3snnc3C)CCNCC2)nc1,Percent Effect,"30.3 µM, […]",37.33%
Cc1ccc(C2(CN(C)Cc3c(C)nn(C)c3C)CCNCC2)nc1,Percent Effect,"30.3 µM, […]",37.1%
Cc1cccc(-c2noc(CN3CCCC(Cn4cncn4)C3)n2)c1 (stereo unspecified),Percent Effect,"30 µM, 30.03 µM",23.08%
CC(C)c1cncnc1N1CC[C@H](N2CCOCC2)[C@H](CCCO)C1,Percent Effect,"30.3 µM, […]",26.26%
CCc1ccc(C2CC(=O)Nc3cc(OC)c(NS(C)(=O)=O)cc32)o1 (stereo unspecified),Percent Effect,"30.3 µM, […]",-14.18%
CCc1ccc(C2CC(=O)Nc3cc(NS(C)(=O)=O)ccc32)o1 (stereo unspecified),Percent Effect,"30.3 µM, […]",14.16%
CCCC(=O)Nc1cc2c(cc1OC)NC(=O)CC2c1ccc(CC)o1 (stereo unspecified),Percent Effect,"30.3 µM, […]",77.7%
Cc1cc(CN2CCN(Cc3cc(C#N)ccc3F)CC2)no1,Percent Effect,"30.3 µM, […]",28.56%
Cc1ccnc(OC[C@@]23CCO[C@@H]2CCN(c2ncc(F)cn2)C3)n1.O=C(O)C(F)(F)F,Percent Effect,"30.3 µM, […]",22.41%
CC(CN1CCCC1=O)NC(=O)c1cc(Cl)c2c(c1)OCO2 (stereo unspecified),Percent Effect,"30.3 µM, […]",-42.28%
O=C(N[C@@H]1CCNC[C@H]1O)c1ccc(-c2ccc(F)cc2)cc1,Percent Effect,"30.3 µM, […]",72.82%
O=C(N[C@@H]1CCNC[C@H]1O)c1ccc(F)c(Cl)c1,Percent Effect,"30 µM, 30.03 µM",13.21%
O=C(N[C@@H]1CCNC[C@H]1O)c1ccc(F)c(F)c1,Percent Effect,"30.3 µM, […]",-28.62%
Cc1nc(CN2CCOC(Cn3cccn3)C2)nc2ccccc12 (stereo unspecified),Percent Effect,30 µM,18.44%
Cc1nn(C)c2nc(N3CCN(Cc4nccn4C)CC3)sc12,Percent Effect,"30.3 µM, […]",15.9%
Cc1nn(C)c2nc(N3CCC(C(O)c4ccccn4)CC3)sc12 (stereo unspecified),Percent Effect,"30.3 µM, […]",50.06%
Cc1nn(C)c2nc(N3CCC(C(O)Cc4ccccc4)CC3)sc12 (stereo unspecified),Percent Effect,"30.3 µM, […]",58.21%
Cc1nn(C)c2nc(N3CCC(C(O)c4nccn4C)CC3)sc12 (stereo unspecified),Percent Effect,"30.3 µM, […]",-0.9674%
Cc1nc(N)sc1C(=O)N1CCC(C(O)Cc2ccccc2)CC1 (stereo unspecified),Percent Effect,"30.3 µM, […]",8.209%
Cc1ccc(N2CCC(C(O)Cc3ccccc3)CC2)nn1 (stereo unspecified),Percent Effect,"30.3 µM, […]",17.05%
CN(C)C[C@@H]1CN(C(=O)Cc2ccc3ccccc3c2)C[C@@H]1CO,Percent Effect,"30.3 µM, […]",-3.237%
CC(C)N1CC2(CCC1=O)CCN(C(=O)c1cc(F)ccc1Cl)CC2,Percent Effect,"30.3 µM, […]",18%
COc1ccc(CCNC(=O)CN2CCOCS2(=O)=O)cc1,Percent Effect,"30.3 µM, […]",0.9024%
CCc1noc(C2CCCCN2C(=O)c2cccnc2)n1 (stereo unspecified),Percent Effect,"30.3 µM, […]",-10.93%
CCc1noc(C2CCCCN2C(=O)c2ccc3c(c2)OCO3)n1 (stereo unspecified),Percent Effect,"30.3 µM, […]",61.74%
CCc1noc(C2CCCCN2C(=O)c2ccccc2)n1 (stereo unspecified),Percent Effect,"30.3 µM, […]",-11.89%
O=C1C(CS(=O)(=O)Nc2ccc(Br)cc2)=NC(=O)n2cccc21,Percent Effect,"30.3 µM, […]",-27.67%
CCc1noc(CN(CC)C(=O)c2ccc3ncsc3c2)n1,Percent Effect,"30.3 µM, […]",-21.19%
CN(Cc1n[nH]c(=O)n1CCc1ccccc1F)S(C)(=O)=O,Percent Effect,"30.3 µM, […]",22.43%
COc1cccc2c1OCC(C(=O)N1CCN(CCS(C)(=O)=O)CC1)C2 (stereo unspecified),Percent Effect,"30.3 µM, […]",2.664%
Fc1ccc(CN2CCCC3(CCN(Cc4ncc[nH]4)C3)C2)cc1F (stereo unspecified),Percent Effect,"30.3 µM, […]",24.4%
Cc1ccc(CN2CCC3(CCCN(Cc4ccc(F)c(F)c4)C3)C2)o1 (stereo unspecified),Percent Effect,"30.3 µM, […]",-12.81%
Cc1c[nH]c(CN2CCC3(CCCN(Cc4ccc(F)c(F)c4)C3)C2)n1 (stereo unspecified),Percent Effect,"30.3 µM, […]",53.74%
Cc1cc(C)n(C2CCN(S(C)(=O)=O)CC2)n1,Percent Effect,"30.3 µM, […]",-8.348%
O=C(Nc1cc(Cl)ccc1Cl)NC1CCN(C2CCOC2)CC1 (stereo unspecified),Percent Effect,"30.3 µM, […]",-19.47%
O=C(NCCn1ccnc1)N1CCCN(Cc2cccs2)CC1,Percent Effect,30 µM,32.04%
CN(C)C(=O)C1CN(c2ncccn2)CCN1C (stereo unspecified),Percent Effect,"30.3 µM, […]",10.06%
COc1nc2c(cc1C(=O)N1CCCC1c1ccccn1)CCC2 (stereo unspecified),Percent Effect,"30.3 µM, […]",15.04%
CCn1cnnc1C1CCN(C(=O)C(OC)c2ccccc2)CC1 (stereo unspecified),Percent Effect,"30 µM, 30.03 µM",25.64%
CN1CCN(C2COC3(CCN(Cc4cccs4)CC3)C2)CC1.O=C(O)C(F)(F)F.O=C(O)C(F)(F)F (stereo unspecified),Percent Effect,"30.3 µM, […]",53.18%
O=C(O)C(F)(F)F.c1cnc(NC2COC3(CCN(Cc4cccs4)CC3)C2)nc1 (stereo unspecified),Percent Effect,"30.3 µM, […]",-71.32%
CN1CCN(C2COC3(CCN(Cc4ccc(F)cc4)CC3)C2)CC1.O=C(O)C(F)(F)F.O=C(O)C(F)(F)F.O=C(O)C(F)(F)F (stereo unspecified),Percent Effect,"30.3 µM, […]",32.4%
CN1CCN(C2COC3(CCN(Cc4ccsc4)CC3)C2)CC1.O=C(O)C(F)(F)F.O=C(O)C(F)(F)F (stereo unspecified),Percent Effect,"30.3 µM, […]",20.49%
O=C(O)C(F)(F)F.O=C(c1ccccc1)N1CCOC2(CCN(Cc3cccs3)CC2)C1,Percent Effect,"30.3 µM, […]",5.175%
Cc1ccc(CN2CCC3(CC2)CC(N2CCN(C)CC2)CO3)s1.O=C(O)C(F)(F)F.O=C(O)C(F)(F)F.O=C(O)C(F)(F)F (stereo unspecified),Percent Effect,"30.3 µM, […]",35.32%
CCc1ccc(CN2CCC3(CC2)CC(N2CCN(C)CC2)CO3)cc1.O=C(O)C(F)(F)F (stereo unspecified),Percent Effect,"30 µM, 30.03 µM",78.58%
Fc1cnc(N2CCOC3(CCN(Cc4cccs4)CC3)C2)nc1.O=C(O)C(F)(F)F.O=C(O)C(F)(F)F,Percent Effect,"30.3 µM, […]",53.49%
Fc1cnc(N2CCOC3(CCN(Cc4ccsc4)CC3)C2)nc1.O=C(O)C(F)(F)F.O=C(O)C(F)(F)F,Percent Effect,"30 µM, 30.03 µM",16.14%
COc1ccc(C2CC(=O)Oc3cc(C)[nH]c(=O)c32)cc1 (stereo unspecified),Percent Effect,"30 µM, 30.03 µM",-4.044%
Cc1nnc(C2Cc3ccccc3CN2Cc2nc(C(C)C)no2)o1 (stereo unspecified),Percent Effect,30 µM,-13.45%
CC(C)N1C(=O)CC(NC(=O)c2cc(Cl)sc2Cl)C1=O (stereo unspecified),Percent Effect,"30.3 µM, […]",8.109%
O=C(NCc1cccnc1)[C@@H]1C[C@H]2[C@H](CCN2c2ncccn2)O1.O=C(O)C(F)(F)F.O=C(O)C(F)(F)F,Percent Effect,"30.3 µM, […]",4.628%
COCC(NC(=O)NCc1cccc(C#N)c1)c1ccco1 (stereo unspecified),Percent Effect,"30.3 µM, […]",13.13%
Cc1nc(CN2CCN(c3cncc(Cl)n3)CC2)no1,Percent Effect,"30.3 µM, […]",-1.637%
Cc1noc(CN2CCN(CCO)CC2)n1,Percent Effect,"30.3 µM, […]",9.212%
Cc1noc(CN2CCN(c3cncc(Cl)n3)CC2)n1,Percent Effect,"30.3 µM, […]",51.54%
